PubChem BioAssay
Values joined by “and” are separate entries in the source; they are usually repeats but may differ in a detail not shown here. Identical values can stand only once. Active and inactive are the calls of the source.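 The calls were made as follows, unless noted: active = at least 20% inhibition of 6-phosphogluconate dehydrogenase activity; inactive = the rest.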

Key:
[1] = molecular target: 6-phosphogluconate dehydrogenase, decarboxylating (Homo sapiens) (UniProt P52209); assay: inhibition of human phosphogluconate dehydrogenase – biochemical, recombinant enzyme, NADPH absorbance, primary screen (AID 1159550); details: recombinant 6PGD, NADPH absorbance 341 nm; at 10 µM; stronger effect = higher value
6-phosphogluconate dehydrogenase, decarboxylating (Homo sapiens), sequence (P52209 whole entry, looked up): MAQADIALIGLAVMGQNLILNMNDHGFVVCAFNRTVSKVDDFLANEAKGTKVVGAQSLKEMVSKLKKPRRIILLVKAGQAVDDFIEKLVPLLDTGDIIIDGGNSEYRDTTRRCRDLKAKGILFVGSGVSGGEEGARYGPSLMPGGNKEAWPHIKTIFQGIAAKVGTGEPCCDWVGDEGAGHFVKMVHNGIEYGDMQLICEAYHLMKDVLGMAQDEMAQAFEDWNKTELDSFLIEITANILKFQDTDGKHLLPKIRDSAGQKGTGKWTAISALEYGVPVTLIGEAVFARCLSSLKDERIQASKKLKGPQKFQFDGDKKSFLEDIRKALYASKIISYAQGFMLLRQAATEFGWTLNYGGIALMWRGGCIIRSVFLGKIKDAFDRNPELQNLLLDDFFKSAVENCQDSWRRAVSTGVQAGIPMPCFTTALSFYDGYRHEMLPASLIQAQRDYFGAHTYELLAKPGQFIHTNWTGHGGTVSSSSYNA

[2] = EMT-state selective cytotoxicity in co-culture – imaging, PC-3E GFP, TEM4-18 mCherry, primary screen (AID 1345086;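 active = compounds killing one labelled cell type while sparing the other, by normalised counts and ratio limits, not self-fluorescent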;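 as to all read-outs here: cells exposed to compound for 72 h before imaging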;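 as to red/green cell ratio (normalised): normalised mesenchymal count divided by normalised epithelial count so high means epithelial killing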); details: PC-3E GFP / TEM4-18 mCherry co-culture, imaging cell counts, at 1 µM; for red/green cell ratio (normalised): actives lie on both sides, counts scaled to control wells, 1 = unselective
[3] = molecular target: Mitogen-activated protein kinase 7 (Homo sapiens) (UniProt Q13164); assay: Gal4-ERK5 driven luciferase induction – cell-based, HTS, primary screen (AID 1508626;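 active = luciferase signal above three times the same-plate solvent-only control wells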;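 also: luciferase driven by Gal4-ERK5 fusion binding five Gal4 sites before minimal TATA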); details: HeLa Gal4-ERK5 transactivation, 18 h, at 5 µM, stronger effect = higher value
Mitogen-activated protein kinase 7 (Homo sapiens), sequence (Q13164 whole entry, looked up, the tested form may be a part): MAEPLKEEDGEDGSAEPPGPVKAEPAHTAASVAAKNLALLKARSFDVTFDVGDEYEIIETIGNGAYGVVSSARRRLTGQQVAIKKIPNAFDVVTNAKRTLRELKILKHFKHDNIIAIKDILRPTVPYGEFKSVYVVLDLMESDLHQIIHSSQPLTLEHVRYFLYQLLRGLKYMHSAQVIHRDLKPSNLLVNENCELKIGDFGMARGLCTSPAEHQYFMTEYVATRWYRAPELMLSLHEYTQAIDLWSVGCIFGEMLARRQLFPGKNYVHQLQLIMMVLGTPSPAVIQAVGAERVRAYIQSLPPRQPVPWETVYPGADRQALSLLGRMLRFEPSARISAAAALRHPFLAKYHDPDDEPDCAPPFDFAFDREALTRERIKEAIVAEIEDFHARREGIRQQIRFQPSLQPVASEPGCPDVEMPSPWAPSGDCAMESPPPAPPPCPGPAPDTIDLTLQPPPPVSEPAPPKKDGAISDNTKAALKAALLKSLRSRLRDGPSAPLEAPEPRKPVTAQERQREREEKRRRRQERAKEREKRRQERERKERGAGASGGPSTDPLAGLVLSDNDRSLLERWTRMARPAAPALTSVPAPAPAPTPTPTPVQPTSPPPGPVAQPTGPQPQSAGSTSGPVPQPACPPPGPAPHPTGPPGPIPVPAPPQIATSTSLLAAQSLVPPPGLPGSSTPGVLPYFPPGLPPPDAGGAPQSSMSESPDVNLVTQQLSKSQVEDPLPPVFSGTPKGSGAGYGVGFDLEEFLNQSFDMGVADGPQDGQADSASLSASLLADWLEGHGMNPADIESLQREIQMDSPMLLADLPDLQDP

[4] = measured here: epithelial PC-3E GFP cell survival
[5] = measured here: mesenchymal TEM4-18 mCherry cell survival

Compound	inhibition [1]	red/green cell ratio (normalised) [2]	normalised cell number [2, 4]	normalised cell number [2, 5]	luciferase signal [3]
COc1cc2c(cc1OC)C1(O)C(=O)c3ccc(O)c(C(=O)O)c3OC1CO2 (stereo not given)	11.5% (inactive)	1 (inactive)	1.11	1.11	16 AU (inactive)
CC(CCC(=O)O)[C@H]1CCC2C3CC[C@@H]4CC(=O)CC[C@]4(C)C3C=C[C@@]21C (stereo not given in full)	12.1% (inactive)	0.9 (inactive)	1	0.9	28 AU (inactive)
COc1cc(O)ccc1C(C)=O	12.4% (inactive)	0.96 (inactive)	0.95	0.91	124 AU (inactive)
COc1cc2ccc(=O)oc2c(OC)c1OC	1.65% (inactive)	0.93 (inactive)	0.81	0.75	16 AU (inactive)
CC(C)c1ccc2c(c1)CCC1[C@](C)(CN)CCC[C@]21C (stereo not given in full)	0.884% (inactive)	0.87 (inactive)	0.95	0.83	48 AU (inactive)
CC(=O)Oc1ccc2c(c1OC(C)=O)OCC1(O)Cc3c(cc(OC(C)=O)c(OC(C)=O)c3OC(C)=O)C21 (stereo not given)	18.4% (inactive)	0.84 (inactive)	1.08	0.91	44 AU (inactive)
COc1cc(O)c(C)c(O)c1	5.9% (inactive)	0.94 (inactive)	1.19	1.12	48 AU (inactive)
COc1cc(C(C)=O)cc(OC)c1O	-40.3% (inactive)	1.05 (inactive)	0.87	0.91	64 AU (inactive)
COc1ccc(C(=O)/C=C/c2ccccc2)cc1	8.83% (inactive)	1.17 (inactive)	0.89	1.04	88 AU (inactive)
COc1ccc(-c2coc3cc(O)ccc3c2=O)c(O)c1O	9.58% (inactive)	0.97 (inactive)	0.83	0.8	16 AU (inactive)
COc1cc(O)c2c(=O)cc(C)oc2c1CC=C(C)C	12.4% (inactive)	1.22 (inactive)	0.96	1.17	36 AU (inactive)
C=CCSCC=C	-1.41% (inactive)	1.04 (inactive)	1.02	1.06	20 AU (inactive)
CCOc1ccc(C(=O)c2ccc(O)c(O)c2O)cc1	-12.8% (inactive)	0.88 (inactive)	0.99	0.87	104 AU (inactive)
CC(C)=CC1C(CO)C1(C)C (stereo not given)	2.26% (inactive)	0.97 (inactive)	0.97	0.94	68 AU (inactive)
C=C(C)[C@H]1COc2cc3oc(=O)ccc3cc2O1	5.71% (inactive)	0.95 (inactive)	1.17	1.11	44 AU (inactive)
CC1(C)C=Cc2cc3ccc(=O)oc3cc2O1	5.11% (inactive)	0.99 (inactive)	1.07	1.05	56 AU (inactive)
CC(=O)Oc1ccc(O)cc1	4.32% (inactive)	1.07 (inactive) and 1.15 (inactive)	1.01 and 1.05	1.08 and 1.21	88 AU (inactive)
CC(=O)O[C@@H]1CC2C(C)(CC[C@H](O)C2(C)C)C2CC[C@]3(C)C(=CC(=O)O[C@H]3c3ccoc3)C21C (stereo not given in full)	0.669% (inactive)	1.03 (inactive)	1.07	1.1	16 AU (inactive)
COc1ccc(-c2coc3c(O)c(OC)ccc3c2=O)cc1	11.6% (inactive)	0.97 (inactive)	1.1	1.06	100 AU (inactive)

Compound	inhibition [1]	red/green cell ratio (normalised) [2]	normalised cell number [2, 4]	normalised cell number [2, 5]	luciferase signal [3]
O=C(/C=C/c1ccccc1)c1ccc(O)cc1	1.18% (inactive)	1.04 (inactive)	0.75	0.79	28 AU (inactive)
COc1ccc([C@H]2Oc3cc(OC)cc(OC)c3C[C@H]2O)cc1	-0.838% (inactive)	0.79 (inactive)	1.04	0.82	84 AU (inactive)
CC1(C)CC2C1CCC1(C)OC1CCC2(C)O (stereo not given)	19.1% (inactive)	1.05 (inactive)	0.98	1.02	620 AU (active)
O=c1c(O)c(-c2ccccc2)oc2cc(O)ccc12	-10.2% (inactive)	0.89 (inactive)	0.98	0.88	264 AU (inactive)
CC1=CCc2c(cc3oc(C)cc(=O)c3c2O)OC1	0.892% (inactive)	1.1 (inactive)	1.02	1.12	16 AU (inactive)
CC12CCC3C(CC3(C)C)C(C)(CCC1=O)O2 (stereo not given)	11.8% (inactive)	1.12 (inactive)	0.97	1.09	60 AU (inactive)
COc1ccc2c(c1)O[C@@H]1COc3cc(OC)c(OC)cc3[C@@H]1C2=O	-2.95% (inactive)	0.88 (inactive)	0.9	0.79	68 AU (inactive)
CC1(C)CC23C(=O)CCC(O)C2(C)CCC13 (stereo not given)	-0.3% (inactive)	1 (inactive)	1.11	1.11	72 AU (inactive)
C=C1CCC(C2CC(=O)OC2=O)C(=O)CCC2C1CC2(C)C (stereo not given)	13.1% (inactive)	0.84 (inactive)	1.27	1.06	144 AU (inactive)
CC1=CC(=O)C(C(C)C)=CC1=O	-9.74% (inactive)	0.97 (inactive)	0.99	0.96	24 AU (inactive)
COc1cc(OC)c2c(=O)c(-c3ccc4c(c3)OCO4)coc2c1	7.77% (inactive)	1.06 (inactive)	1.13	1.2	92 AU (inactive)
Cc1cc(O)c(C=O)c2c1C(=O)Oc1c(C)c(O)c3c(c1O2)C(O)OC3=O (stereo not given)	7.31% (inactive)	0.95 (inactive)	1.01	0.96	136 AU (inactive)
COC(=O)[C@@H]1OC(=O)C2OC23[C@@]1(C)CCC1[C@]2(C)C(C[C@@H](O)[C@]13C)C(C)(C)[C@H](OC(C)=O)C[C@@H]2OC(C)=O (stereo not given in full)	-0.817% (inactive)	0.93 (inactive)	1.09	1.02	64 AU (inactive)
C#CCCCCCCCCCCCC(O)CC(O)COC(C)=O (stereo not given)	8.03% (inactive)	0.83 (inactive)	1.1	0.91	60 AU (inactive)
Nc1ccccc1C(=O)CC(N)C(=O)O (stereo not given)	-2.44% (inactive)	1.23 (inactive)	0.56	0.69	68 AU (inactive)
CC(C(=O)O)[C@H]1CCC2C3CC=C4C[C@@H](O)CC[C@]4(C)C3CC[C@@]21C (stereo not given in full)	8.3% (inactive)	0.91 (inactive)	1.12	1.02	44 AU (inactive)
Cc1cc(O)cc(O)c1C(=O)O	-6.2% (inactive)	0.81 (inactive)	1.09	0.88	124 AU (inactive)
Cc1cc(OC(=O)c2c(C)cc(O)cc2O)cc(O)c1C(=O)O	1.29% (inactive)	0.82 (inactive)	1.06	0.87	12 AU (inactive)
COc1ccc2c(c1OC)OC[C@@H](c1ccc(OC)c(OC)c1OC)C2	-2.69% (inactive)	0.93 (inactive)	0.93	0.86	96 AU (inactive)

Compound	inhibition [1]	red/green cell ratio (normalised) [2]	normalised cell number [2, 4]	normalised cell number [2, 5]	luciferase signal [3]
COc1cc(-c2coc3cc(O[C@@H]4O[C@H](CO)[C@@H](O)[C@H](O)[C@H]4O)c(OC)c(O)c3c2=O)cc(O)c1OC	-0.763% (inactive)	0.96 (inactive)	0.99	0.95	68 AU (inactive)
O=C(O)c1cc2cc(Cl)ccc2[nH]1	-0.282% (inactive)	1 (inactive)	1.21	1.21	52 AU (inactive)
Cc1cc(=O)oc2c(O)c(O)ccc12	-1.28% (inactive)	1.02 (inactive)	0.87	0.89	44 AU (inactive)
O=C(O)CCCN1C(=O)c2cccc3cccc(c23)C1=O	-3.59% (inactive)	0.82 (inactive)	1.29	1.06	48 AU (inactive)
O=C(Oc1cc(O)cc2c1C[C@@H](OC(=O)c1cc(O)c(O)c(O)c1)[C@@H](c1cc(O)c(O)c(O)c1)O2)c1cc(O)c(O)c(O)c1	10.8% (inactive)	1.04 (inactive)	0.96	0.99	44 AU (inactive)
CC(=O)O[C@@H]1CC[C@@]2(C)C(C[C@@H](OC(C)=O)[C@@]3(C)C4=CC(=O)O[C@@H](c5ccoc5)[C@]4(C)CCC23)C1(C)C (stereo not given in full)	-14.7% (inactive)	0.98 (inactive)	1.08	1.06	56 AU (inactive)
NC(C(=O)O)C(O)C(=O)O (stereo not given)	17.7% (inactive)	1.01 (inactive)	1.05	1.06	260 AU (active)
C=CC1=C(C)/C(=C/c2[nH]c(Cc3[nH]c(/C=C4\NC(=O)C(C)=C4C=C)c(C)c3CCC(=O)O)c(CCC(=O)O)c2C)NC1=O	2.22% (inactive)	0.85 (inactive)	1.14	0.97	60 AU (inactive)
COc1ccc2c(c1)OC[C@@H](Cc1ccc(OC)c(OC)c1)[C@H]2O	15.8% (inactive)	1.09 (inactive)	0.98	1.07	76 AU (inactive)
CCNC(=O)CC[C@H](N)C(=O)O	3.3% (inactive)	0.97 (inactive)	1.09	1.06	164 AU (inactive)
CC(=O)O[C@H]1C[C@@H](OC(C)=O)C(C)(C)C2C[C@@H](OC(C)=O)[C@@]3(C)C4=CC(=O)O[C@@H](c5ccoc5)[C@]4(C)CCC3[C@]21C (stereo not given in full)	0.0743% (inactive)	1.01 (inactive)	1	1.01	16 AU (inactive)
Cc1cc(O)c(C)c(O)c1C(=O)O	-9.88% (inactive)	0.88 (inactive)	1.09	0.97	72 AU (inactive)
COc1c(-c2coc3cc4c(cc3c2=O)CC(OC(C)=O)C(C)(C)O4)ccc2c1C=CC(C)(C)O2 (stereo not given)	13.9% (inactive)	0.78 (inactive)	1.02	0.8	56 AU (inactive)
COc1c2ccccc2nc2occc12	7.87% (inactive)	1.02 (inactive)	1.03	1.05	40 AU (inactive)
O=C(O[C@@H]1Cc2c(O)cc(O)cc2O[C@@H]1c1ccc(O)c(O)c1)c1cc(O)c(O)c(O)c1	5.78% (inactive)	0.99 (inactive)	0.85	0.83	52 AU (inactive)
C=C1C2CC[C@@]3(C)[C@H](c4ccoc4)OC(=O)C[C@]13O[C@H]1CC(=O)C(C)(C)[C@H](C(O)C(=O)OC)[C@@]21C (stereo not given in full)	-4.16% (inactive)	0.98 (inactive)	0.75	0.74	28 AU (inactive)
CC(=O)O[C@@H]1CC2C(C)(C)[C@H](O)CC[C@]2(C)C2CC[C@@]3(C)[C@H](c4ccoc4)OC(=O)C4OC43[C@@]21C (stereo not given in full)	-1.03% (inactive) and -1.39% (inactive)	1.03 (inactive)	1.03	1.06	36 AU (inactive)
O=C(O)c1nc2cc(Cl)c(Cl)cc2[nH]c1=O	-11.6% (inactive)	0.95 (inactive)	1.19	1.12	36 AU (inactive)
O=C(O)C1=C[C@@H](O)[C@@H](O)[C@H](O)C1	9.48% (inactive)	1.05 (inactive)	0.91	0.95	88 AU (inactive)
